Compounds without any hit were thinned out: in the full panel of roughly 83,000, 20% have a hit.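 Compound tested at a single concentration for 48 hours in 96-well plates; a percent growth value below 10 was scored as active.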 A number with no mark means an inactive call. The source made the active and inactive calls.
Columns and labels:
Experiment in all cases: NCI-60 one-dose screen, 48 h (100 = growth as untreated, 0 = no growth, -100 = all killed)
Settings in all cases: 10 µM unless noted
HCT-15 colon = test system: HCT-15 colon
HT29 colon = test system: HT29 colon
SNB-75 CNS = test system: SNB-75 CNS
SNB-19 CNS = test system: SNB-19 CNS
U251 CNS = test system: U251 CNS
PC-3 prostate = test system: PC-3 prostate
SK-MEL-5 melanoma = test system: SK-MEL-5 melanoma
UACC-62 melanoma = test system: UACC-62 melanoma
LOX IMVI melanoma = test system: LOX IMVI melanoma
SK-MEL-28 melanoma = test system: SK-MEL-28 melanoma
SK-MEL-2 melanoma = test system: SK-MEL-2 melanoma
EKVX NSCLC = test system: EKVX NSCLC
SN12C renal = test system: SN12C renal
UO-31 renal = test system: UO-31 renal
TK-10 renal = test system: TK-10 renal
ACHN renal = test system: ACHN renal
CAKI-1 renal = test system: CAKI-1 renal
A498 renal = test system: A498 renal
CCRF-CEM leukemia = test system: CCRF-CEM leukemia
MOLT-4 leukemia = test system: MOLT-4 leukemia

| SMILES | growth (HCT-15 colon) | growth (HT29 colon) | growth (SNB-75 CNS) | growth (SNB-19 CNS) | growth (U251 CNS) | growth (PC-3 prostate) | growth (SK-MEL-5 melanoma) | growth (UACC-62 melanoma) | growth (LOX IMVI melanoma) | growth (SK-MEL-28 melanoma) | growth (SK-MEL-2 melanoma) | growth (EKVX NSCLC) | growth (SN12C renal) | growth (UO-31 renal) | growth (TK-10 renal) | growth (ACHN renal) | growth (CAKI-1 renal) | growth (A498 renal) | growth (CCRF-CEM leukemia) | growth (MOLT-4 leukemia) |
| --- | --- | --- | --- | --- | --- | --- | --- | --- | --- | --- | --- | --- | --- | --- | --- | --- | --- | --- | --- | --- |
| O=C1/C(=C/c2ccc(Br)cc2)COc2ccc(O)cc21 | 42.5% | 28.9% | 92.7% | 87.3% | 57% | 77.4% | 96% | 79.3% | -1.48% (active) | 97.7% | 107% | 98.5% | 73.3% | 47.9% | 99.1% | 86.7% | 80.1% | 103% | 1.32% (active) | 16.6% |
| FC(F)(F)c1cccc(-c2nnn(Cc3cc(-c4cccc(Cl)c4)no3)n2)c1 | 105% | 103% | 88.9% | 97.7% | 104% | 104% | 101% | 103% | 99.4% | 112% | 114% | 115% | 101% | 85.7% | 109% | 107% | 98.9% | 103% | 96.1% | 107% |
| CC(C)(C)n1cc(-c2ccnc(NCCNS(=O)(=O)c3ccc(Br)cc3)c2)c(-c2cccc(O)c2)n1 | -0.0275% (active) | -11% (active) | 19.4% | 52.3% | 21.7% | 25.4% | -19% (active) | 49.6% | 12.7% | 38.5% | 30.3% | 43.4% | 35.7% |  | 55.6% | 25% | 29.1% | 11.5% | 27.7% |  |
| COc1ccc(C(=O)/C=C/Nc2cc(-c3ccccc3)nn2-c2ccccc2)cc1 | 88.1% | 99.4% | 94% | 92% | 93.2% | 86.8% | 93% | 72.2% | 92.9% | 99.5% | 101% | 89.4% | 94.5% | 79.3% | 84.2% | 99% | 94.3% | 78% | 84.2% | 85.4% |
| CCCCCCCCCCCCCCCCCCOc1ccccc1CC(=O)OCC[N+]1(C)CCCCC1 | 86.3% | 31.7% | 46.3% | 50.6% | 36.9% | 3.03% (active) | -2.94% (active) | 33.8% | 1.71% (active) | 62.5% | 80.3% | 63.1% | 24.2% | 73.8% | 66.2% | 94.7% | 65.5% | 83.3% | 6.32% (active) | 6.43% (active) |
| COc1ccc(-c2ccc(-c3ccc(C(=N)N)o3)o2)cc1 | -7.49% (active) | -9.08% (active) | 43.6% | 15.5% | -29.3% (active) | 25.5% | 25.6% | -61.1% (active) | -58.1% (active) | 71.1% | 54% | 58.4% | -23.9% (active) | 45.5% | 61.9% | 41.6% | 34.4% | 9.73% (active) | 5.45% (active) | 27.7% |
| CCOC(=O)c1cnc2sc(-c3ccc(OC)cc3)nc2c1Cl | 92.9% | 116% | 94.7% | 104% | 103% | 104% | 84.2% | 88.7% | 86.8% | 99% | 102% | 90.4% | 102% |  | 145% | 105% | 95% | 86.8% | 96.4% | 97.3% |
| Cc1c(C)c2c(c(C)c1OC(=O)CCC(=O)[O-])CCC(C)(CCCCCCCCCCC[P+](c1ccccc1)(c1ccccc1)c1ccccc1)O2 (configuration not stated) | 2.7% (active) | 6.17% (active) | -31.5% (active) | -42.4% (active) | -70.1% (active) | -31.9% (active) | -98.3% (active) | -54.1% (active) | -91.4% (active) | -77.3% (active) | -64.4% (active) | -25.1% (active) | -65.7% (active) | -3.37% (active) | -14.2% (active) | -5.75% (active) | -28.3% (active) | -73.9% (active) | 0.344% (active) | -25.5% (active) |
